Tests used:
Test in all cases: growth AUC relative to DMSO control (median of replicates) (fraction); higher = more growth (less inhibition), active = hit call of the paper
Conditions in all cases: 20 µM; 24 h;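 active = AUC reduced over 20% with Padj below 0.05 in at least 2 of 3 replicates; inactive = otherwise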
Coprococcus comes = tested on: Coprococcus comes
Method in brief: (§1)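 Hourly OD600 readings over 24 h tracked anaerobic gut bacterial monocultures grown at 37 °C in mGAM from OD600 0.05 with 20 µM compound (1% DMSO). After the minimum OD was set to 0, area under the growth curve was normalised to the plate median of solvent-only wells, or to row and column medians on the industrial chemical plate. Values are medians of three biological replicates grown on separate days.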

Escherichia coli ED1a = tested on: Escherichia coli ED1a
Method in brief: as §1

Escherichia coli IAI1 = tested on: Escherichia coli IAI1
Method in brief: as §1

Eubacterium rectale = tested on: Eubacterium rectale
Method in brief: as §1

[1] = tested on: Fusobacterium nucleatum subsp. animalis
Method in brief: as §1

Lactobacillus gasseri = tested on: Lactobacillus gasseri
Method in brief: as §1

Lactobacillus paracasei = tested on: Lactobacillus paracasei
Method in brief: as §1

Odoribacter splanchnicus = tested on: Odoribacter splanchnicus
Method in brief: as §1

[2] = tested on: Parabacteroides distasonis
Method in brief: as §1

Parabacteroides merdae = tested on: Parabacteroides merdae
Method in brief: as §1

Roseburia intestinalis = tested on: Roseburia intestinalis
Method in brief: as §1

Streptococcus salivarius = tested on: Streptococcus salivarius
Method in brief: as §1

Measured: growth AUC

N#CC(CCc1ccc(Cl)cc1)(Cn1cncn1)c1ccccc1 (centres undefined)
active: [2] 0.57
inactive: Coprococcus comes 0.969 | Escherichia coli ED1a 1.03 | Escherichia coli IAI1 1.02 | Eubacterium rectale 1.07 | [1] 0.942 | Lactobacillus gasseri 0.904 | Lactobacillus paracasei 0.952 | Odoribacter splanchnicus 0.88 | Parabacteroides merdae 0.96 | Roseburia intestinalis 0.911 | Streptococcus salivarius 0.934

CC1(C)[C@H](/C=C(\Cl)C(F)(F)F)[C@@H]1C(=O)O[C@@H](C#N)c1cccc(Oc2ccccc2)c1
inactive: Coprococcus comes 0.959 | Escherichia coli ED1a 1 | Escherichia coli IAI1 0.992 | Eubacterium rectale 0.961 | [1] 0.953 | Lactobacillus gasseri 0.853 | Lactobacillus paracasei 0.996 | Odoribacter splanchnicus 1 | [2] 0.985 | Parabacteroides merdae 0.957 | Roseburia intestinalis 0.919 | Streptococcus salivarius 0.957

CC1(C)CN=C(NN=C(/C=C/c2ccc(C(F)(F)F)cc2)/C=C/c2ccc(C(F)(F)F)cc2)NC1
active: Roseburia intestinalis 0.391
inactive: Coprococcus comes 1 | Escherichia coli ED1a 0.992 | Escherichia coli IAI1 1.04 | Eubacterium rectale 1.04 | [1] 1.06 | Lactobacillus gasseri 0.935 | Lactobacillus paracasei 0.903 | Odoribacter splanchnicus 1.04 | [2] 1.06 | Parabacteroides merdae 0.989 | Streptococcus salivarius 1.1

CN(C)C(=O)C(c1ccccc1)c1ccccc1
inactive: Coprococcus comes 0.974 | Escherichia coli ED1a 0.98 | Escherichia coli IAI1 0.977 | Eubacterium rectale 1.11 | [1] 0.975 | Lactobacillus gasseri 1 | Lactobacillus paracasei 0.887 | Odoribacter splanchnicus 0.957 | [2] 1 | Parabacteroides merdae 1 | Roseburia intestinalis 0.964 | Streptococcus salivarius 0.995

CNC(=O)Oc1cccc2c1OC(C)(C)O2
inactive: Coprococcus comes 1.02 | Escherichia coli ED1a 1 | Escherichia coli IAI1 0.993 | Eubacterium rectale 0.967 | [1] 1.01 | Lactobacillus gasseri 1.11 | Lactobacillus paracasei 0.984 | Odoribacter splanchnicus 1.02 | [2] 1.02 | Parabacteroides merdae 1.02 | Roseburia intestinalis 1.01 | Streptococcus salivarius 1

O=C1C2CC=CCC2C(=O)N1SC(Cl)(Cl)Cl (centres undefined)
inactive: Coprococcus comes 1.03 | Escherichia coli ED1a 1.02 | Escherichia coli IAI1 1.02 | Eubacterium rectale 1.1 | [1] 1.1 | Lactobacillus gasseri 1.06 | Lactobacillus paracasei 1.01 | Odoribacter splanchnicus 0.999 | [2] 1.07 | Parabacteroides merdae 1.02 | Roseburia intestinalis 1.01 | Streptococcus salivarius 1.05

COCC(=O)N(c1c(C)cccc1C)C(C)C(=O)OC (centres undefined)
inactive: Coprococcus comes 1.02 | Escherichia coli ED1a 0.989 | Escherichia coli IAI1 1.01 | Eubacterium rectale 1.04 | [1] 1.09 | Lactobacillus gasseri 1.09 | Lactobacillus paracasei 0.987 | Odoribacter splanchnicus 1.04 | [2] 1.05 | Parabacteroides merdae 1.05 | Roseburia intestinalis 1.01 | Streptococcus salivarius 0.986

ClC1=C(Cl)[C@]2(Cl)C3CC=CC3[C@@]1(Cl)C2(Cl)Cl (some centres undefined)
inactive: Coprococcus comes 0.942 | Escherichia coli ED1a 0.99 | Escherichia coli IAI1 1.01 | Eubacterium rectale 0.951 | [1] 0.846 | Lactobacillus gasseri 0.989 | Lactobacillus paracasei 1.03 | Odoribacter splanchnicus 0.987 | [2] 1.04 | Parabacteroides merdae 0.984 | Roseburia intestinalis 1 | Streptococcus salivarius 1

O=S1(=O)OCC2C(CO1)C1(Cl)C(Cl)=C(Cl)C2(Cl)C1(Cl)Cl (centres undefined)
inactive: Coprococcus comes 1.01 | Escherichia coli ED1a 0.991 | Escherichia coli IAI1 1 | Eubacterium rectale 1.01 | [1] 0.935 | Lactobacillus gasseri 0.919 | Lactobacillus paracasei 1.02 | Odoribacter splanchnicus 1.02 | [2] 1.09 | Parabacteroides merdae 0.955 | Roseburia intestinalis 0.915 | Streptococcus salivarius 0.991

COC(=O)COc1ccc(Cl)cc1Cl
inactive: Coprococcus comes 0.98 | Escherichia coli ED1a 0.968 | Escherichia coli IAI1 0.968 | Eubacterium rectale 1.21 | [1] 0.946 | Lactobacillus gasseri 0.915 | Lactobacillus paracasei 1.04 | Odoribacter splanchnicus 1.14 | [2] 0.931 | Parabacteroides merdae 0.964 | Roseburia intestinalis 0.943 | Streptococcus salivarius 0.937

CC(C)OC(=O)C(C(=O)OC(C)C)=C1SCCS1
active: [2] 0.782
inactive: Coprococcus comes 1.06 | Escherichia coli ED1a 1.01 | Escherichia coli IAI1 0.988 | Eubacterium rectale 1.02 | [1] 1.02 | Lactobacillus gasseri 0.977 | Lactobacillus paracasei 0.98 | Odoribacter splanchnicus 0.995 | Parabacteroides merdae 1.01 | Roseburia intestinalis 1.06 | Streptococcus salivarius 1.02

O=c1oc2ccccc2c(O)c1C1CC(c2ccc(-c3ccccc3)cc2)Cc2ccccc21 (centres undefined)
inactive: Coprococcus comes 0.946 | Escherichia coli ED1a 1 | Escherichia coli IAI1 0.959 | Eubacterium rectale 0.502 | [1] 1.02 | Lactobacillus gasseri 0.574 | Lactobacillus paracasei 0.887 | Odoribacter splanchnicus 0.959
active: [2] 0.0292 | Parabacteroides merdae 0.0278 | Roseburia intestinalis 0.711 | Streptococcus salivarius 0.709
